ELG1 repair inh: inhibitors of ELG1-dependent DNA repair in HEK293T cells; Potency, µM (series often up to 46.1 µM), most hits filed as inhibitors; HEK293T ELG1-luciferase reporter, luminescence, 16 h; DNA damage induced by 5-fluorouridine; actives 2.3% (n = 330,000); note: nearly all actives have a fitted effect of over 55% in size
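Reporter activity after DNA damage by 5-fluorouridine is monitored. Compound-treated cells incubate 16 hr at 37 °C, then ONE-Glo is added for 30 min before luminescence reading.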
TDP1 block: TDP1 (human) enzyme inhibition | Q9NUW8 | recombinant TDP1, AlphaScreen DNA substrate cleavage | Potency, µM (highest dose often 130 µM), most hits filed as inhibitors | actives 0.28% (n = 350,000); note: nearly all actives have a fitted effect of over 40% in size
Target sequence (Q9NUW8 whole entry, looked up): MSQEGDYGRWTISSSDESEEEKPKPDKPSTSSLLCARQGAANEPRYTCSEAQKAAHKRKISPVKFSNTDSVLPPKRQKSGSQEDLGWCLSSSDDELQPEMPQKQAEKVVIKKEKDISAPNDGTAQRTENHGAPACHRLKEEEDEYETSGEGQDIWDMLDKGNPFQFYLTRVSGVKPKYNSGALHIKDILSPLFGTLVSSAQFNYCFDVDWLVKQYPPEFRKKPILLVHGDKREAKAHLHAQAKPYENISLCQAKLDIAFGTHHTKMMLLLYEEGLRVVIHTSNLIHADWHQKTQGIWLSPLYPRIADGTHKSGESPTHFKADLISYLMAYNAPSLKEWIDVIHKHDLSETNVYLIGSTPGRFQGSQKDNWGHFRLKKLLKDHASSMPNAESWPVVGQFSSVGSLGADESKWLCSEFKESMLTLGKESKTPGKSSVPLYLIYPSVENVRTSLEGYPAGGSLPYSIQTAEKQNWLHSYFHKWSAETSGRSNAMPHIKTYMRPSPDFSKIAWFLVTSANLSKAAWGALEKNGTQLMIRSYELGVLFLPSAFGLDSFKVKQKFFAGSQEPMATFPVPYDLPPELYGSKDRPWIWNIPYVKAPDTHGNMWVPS
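Signal: AlphaScreen proximity between streptavidin donor and anti-FITC acceptor beads on intact substrate. Reaction: Tdp1 1 nM, substrate 15 nM final, 5 min RT after 15 min compound preincubation.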
Giardia kill: Giardia lamblia killing; Giardia lamblia trophozoite viability; activity change, % at 7.66 µM, hits read low; actives 0.15% (n = 340,000); AID 540267; in the data active = activity change below about -80%; inconclusive = between about -30% and that limit;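 note: parasites exposed to compound for two days anaerobically before the ATP read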
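ATP-content bioluminescence gauges trophozoite survival. Cells (100/well) receive compound and incubate anaerobically for 48 hrs at 37 deg C; detection reagent follows for 15-30 min at room temperature.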
TDP1 cell CPT: growth inhibition of DT40 Tdp1-/-;hTDP1 cells with camptothecin (screen for TDP1 inhibitors). chicken DT40 Tdp1-/-;hTDP1 cells + 20 nM CPT, ATP luminescence, 48 h. actives 12% (n = 420,000). Potency, µM (top dose mostly 46.2 µM), most hits filed as inhibitors; note: nearly all actives have a fitted effect of over 55% in size
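Chicken DT40 Tdp1-/- cells complemented with human TDP1, 400 cells/well, exposed to compounds plus 20 nM camptothecin for at least 48 h at 37 C; viability read as ATP content by CellTiter-Glo luminescence.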
IL-1B inflam inh: blocks inflammasome-driven IL-1 beta release; THP-1 LPS/ATP IL-1B secretion, AlphaLISA, 16 h; active compounds read low; activity change, % at 57.5 µM; actives 4.7% (n = 360,000); AID 743279; in the data active = activity change below about -50%; inconclusive = mostly about -30% to -49%
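THP-1 cells pretreated 1 hr with compounds (up to 57.5 uM final), then stimulated with LPS (250 ng/mL final) plus ATP (1.25 mM final); secreted IL-1B measured by AlphaLISA after 16 hr, decreased signal indicating inhibition.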
TDP1 cell noCPT: qHTS for Inhibitors of human tyrosyl-DNA phosphodiesterase 1 (TDP1): qHTS in cells in absence of CPT; DT40 Tdp1-/- hTDP1 cells, no CPT, ATP luminescence, 48 h; Potency, µM (series often up to 46.2 µM), hits mostly inhibitors; actives 15% (n = 420,000); AID 686978, 2013; note: nearly all actives have a fitted effect of over 55% in size
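A cellular qHTS used chicken DT40 cells lacking endogenous Tdp1 but carrying stably transfected human TDP1. Compounds were applied without camptothecin, and cell growth kinetics were judged by ATP-dependent luminescence after ≥48 hr.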
Each line names hits and unclear results; the compound was inactive in the other large screens. Compounds with a hit are over-represented: about 19% of the library has one in this group of screens. Unless noted, calls come from the whole dose curve; as a rule, active = well fitted curve in the direction sought with a large enough effect; inconclusive = small, poorly fitted or top-dose-only effect, or another doubt; inactive = no such curve, though single readings can be large; an effect the other way counts as inactive or inconclusive.

COc1ccc(C(=O)COc2cccc(NC(=O)c3ccco3)c2)cc1	ELG1 repair inh inconclusive, TDP1 cell CPT inconclusive, TDP1 cell noCPT 18µM
CCc1ccc(C(=O)c2cn(CC(=O)Nc3cccc(OC)c3)c3ccc(OC)cc3c2=O)cc1	TDP1 cell CPT inconclusive, TDP1 cell noCPT 23µM (no result: ELG1 repair inh, TDP1 block, Giardia kill, IL-1B inflam inh)
O=C(c1ccccc1[N+](=O)[O-])N1CCC(Cc2ccccc2)CC1	TDP1 cell CPT inconclusive, TDP1 cell noCPT inconclusive
Cc1cccc(N2CCN(C(=O)CCn3c(=S)[nH]c4cc5c(cc4c3=O)OCO5)CC2C)c1 (centres undefined)	ELG1 repair inh 10µM, TDP1 cell CPT 16µM, TDP1 cell noCPT 23µM
COc1ccc(-c2ccc3c(c2)S(=O)(=O)c2cccc(C(=O)NC4CCCCC4)c2C3=O)cc1OC	TDP1 cell CPT 15µM, TDP1 cell noCPT 23µM
O=C(CNC(=O)C1COc2ccccc2O1)N/N=C/c1ccc(O)cc1O (centres undefined)	TDP1 cell CPT 6.51µM, TDP1 cell noCPT 6.51µM
O=C(c1ccc(Br)cc1)c1sc(N2CCOCC2)nc1-c1ccccc1	ELG1 repair inh inconclusive, TDP1 cell CPT inconclusive, TDP1 cell noCPT 20.6µM
Cc1cccc(NC(=S)NCC(C)CSc2ccc(Cl)cc2)c1 (centres undefined)	ELG1 repair inh inconclusive, TDP1 cell CPT inconclusive, TDP1 cell noCPT 16µM
O=C(c1ccc(Br)cc1)c1cc([N+](=O)[O-])ccc1N1CCOCC1	ELG1 repair inh inconclusive, TDP1 cell CPT 0.82µM, TDP1 cell noCPT 1.5µM
CC(C)C(NC(=O)c1ccco1)C(=O)NCC(c1ccco1)N1CCCCC1 (centres undefined)	none
CC(C(=O)Nc1ccccc1-c1ccccc1)N(C)Cc1nc2ccccc2c(=O)[nH]1 (centres undefined)	ELG1 repair inh inconclusive, TDP1 cell CPT 13µM, TDP1 cell noCPT 21µM
CCN(Cc1nc2ccccc2c(=O)[nH]1)C(=O)COc1ccccc1Cc1ccccc1	TDP1 cell CPT 4.6µM, IL-1B inflam inh -67, TDP1 cell noCPT 4.1µM
O=C(O)C1CSC(c2ccccc2Cl)N1C(=O)c1ccc(Cl)cc1 (centres undefined)	none
Nc1c(CC(=O)O)cccc1C(=O)c1ccc(Br)cc1	none (no result: ELG1 repair inh, Giardia kill, IL-1B inflam inh)
CCc1cccc(OCC(=O)Nc2ccc(S(=O)(=O)Nc3cc(C)nc(C)n3)cc2)c1	none (no result: ELG1 repair inh, TDP1 block, Giardia kill, IL-1B inflam inh)
COc1nc(Oc2ccc(=O)n(-c3ccccc3)n2)nc(N(C)C)n1	none (no result: ELG1 repair inh, TDP1 block, Giardia kill, IL-1B inflam inh)
Cc1csc(NC(=O)c2sc3nc(-c4cccs4)ccc3c2N)n1	ELG1 repair inh inconclusive, TDP1 cell CPT inconclusive, IL-1B inflam inh -72.2, TDP1 cell noCPT 25.1µM
O=C(CC1SC(=Nc2ccc(OC(F)F)cc2)N(CCN2CCOCC2)C1=O)Nc1ccc(F)cc1F (centres undefined)	ELG1 repair inh inconclusive, TDP1 cell CPT inconclusive, IL-1B inflam inh -63, TDP1 cell noCPT inconclusive
CC(Sc1nnc(CN2CCCC2)n1Cc1ccccc1)C(=O)Nc1ccccc1 (centres undefined)	none
Cn1c(=O)c2c(ncn2CC(=O)OCC(=O)Nc2cccc(C#N)c2)n(C)c1=O	none (no result: ELG1 repair inh, TDP1 block, Giardia kill)
CC(C)CNC(=O)c1cc([N+](=O)[O-])ccc1N1CCOCC1	none
Cc1cc(C)n(-c2nc(NCC(C)O)c3c4c(sc3n2)CCCC4)n1 (centres undefined)	ELG1 repair inh 16.4µM, TDP1 cell CPT inconclusive, TDP1 cell noCPT 18.4µM
Cc1ccc(S(=O)(=O)NCc2ccccc2)cc1C(=O)NCCc1ccc(S(N)(=O)=O)cc1	none
CC1CCN(c2c(NCc3ccc(C(=O)N4c5ccccc5CC4C)cc3)c(=O)c2=O)CC1 (centres undefined)	ELG1 repair inh inconclusive, TDP1 cell CPT 18µM, TDP1 cell noCPT 23µM
CCN(Cc1ccc(Cl)s1)C(=O)c1cccc(OCc2c(C)noc2C)c1	ELG1 repair inh inconclusive, TDP1 cell CPT inconclusive, IL-1B inflam inh inconclusive, TDP1 cell noCPT inconclusive
Cc1cscc1-c1ccc(C(=O)Nc2c(C)cccc2C)o1	TDP1 cell CPT 3.66µM, IL-1B inflam inh inconclusive, TDP1 cell noCPT 4.61µM (no result: ELG1 repair inh, TDP1 block, Giardia kill)
COc1ccc(OC)c(CNC(=O)CCCn2c(=O)c3cccn3c3cccnc32)c1	none (no result: ELG1 repair inh, Giardia kill, IL-1B inflam inh)
COC(=O)c1ccc(OCC(=O)NCCC2=CCCCC2)c(OC)c1	ELG1 repair inh inconclusive, TDP1 cell CPT inconclusive, TDP1 cell noCPT 23µM
Cc1ccc(NC(=O)C2CC2C)cc1S(=O)(=O)N1CCOCC1 (centres undefined)	none (no result: TDP1 block)
Cc1ccccc1OCC(=O)Nc1ccccc1N1CCOCC1	ELG1 repair inh inconclusive, TDP1 cell noCPT 10µM

Screening data (PubChem BioAssay)
